Read-out in test [1]: Macrophage colony-stimulating factor (MCSF), CSF1 (gene 1435)
The experiment in a line: BSK_CASM3C_MCSF: BioMAP Diversity Plus: CASM3C Assay for Macrophage colony-stimulating factor (MCSF) Biomarker Activity (AID 2283044).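 Also: M-CSF protein amount quantified by ELISA after 24 h exposure.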 The settings on record: primary human coronary artery smooth muscle cells; actives raise or lower the signal.

Read-out in test [2]: Low-density lipoprotein receptor (LDLR), LDLR (gene 3949)
Nature of the test: BSK_CASM3C_LDLR: BioMAP Diversity Plus: CASM3C Assay for Low-density lipoprotein receptor (LDLR) Biomarker Activity (AID 2283045).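 Also: LDLR protein level on the cell surface quantified by ELISA.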 The settings on record: primary human coronary artery smooth muscle cells; actives raise or lower the signal.

Read-out in test [3]: Monocyte Chemoattractant Protein-1 (MCP1), CCL2 (gene 6347)
Nature of the test: BSK_CASM3C_MCP1: BioMAP Diversity Plus: CASM3C Assay for Monocyte Chemoattractant Protein-1 (MCP1) Biomarker Activity (AID 2283046).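 Also: MCP-1 level quantified by ELISA 24 h after dosing.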 The settings on record: primary human coronary artery smooth muscle cells; actives raise or lower the signal.

Test [4] can be described thus: BSK_CASM3C_Proliferation: Cell Proliferation Assessment in the BioMAP Diversity Plus: CASM3C Assay (AID 2283047).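 Also: sulforhodamine B total protein stain as relative cell number at 560 nm; sub-confluent cells exposed 48 h before staining; fitted both ways against DMSO so gain or loss of cell number.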 The settings on record: primary human coronary artery smooth muscle cells.
Read-out in test [5]: Monokine induced gamma interferon (MIG), CXCL9 (gene 4283)
The experiment in a line: BSK_CASM3C_MIG: BioMAP Diversity Plus: CASM3C Assay for Monokine induced gamma interferon (MIG) Biomarker Activity (AID 2283048).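 Also: MIG protein level measured by ELISA.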 The settings on record: primary human coronary artery smooth muscle cells; actives raise or lower the signal.

Read-out in test [6]: serum amyloid A (SAA), SAA1 (gene 6288)
Nature of the test: BSK_CASM3C_SAA: BioMAP Diversity Plus: CASM3C Assay for serum amyloid A (SAA) Biomarker Activity (AID 2283049).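 Also: SAA protein level quantified by ELISA.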 The settings on record: primary human coronary artery smooth muscle cells; actives raise or lower the signal.

Test [7] can be described thus: BSK_CASM3C_SRB: Viability Assessment in the BioMAP Diversity Plus: CASM3C Assay (AID 2283050).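 Also: total protein by SRB staining as cytotoxicity measure in parallel cultures; cells exposed to compound for 24 h.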 The settings on record: primary human coronary artery smooth muscle cells.
Read-out in test [8]: Thrombomodulin, THBD (gene 7056)
Nature of the test: BSK_CASM3C_Thrombomodulin: BioMAP Diversity Plus: CASM3C Assay for Thrombomodulin Biomarker Activity (AID 2283051).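 Also: thrombomodulin protein level measured by ELISA 24 h after dosing.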 The settings on record: primary human coronary artery smooth muscle cells; actives raise or lower the signal.

Read-out in test [9]: Tissue Factor, F3 (gene 2152)
The experiment in a line: BSK_CASM3C_TissueFactor: BioMAP Diversity Plus: CASM3C Assay for Tissue Factor Biomarker Activity (AID 2283052).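 Also: cell surface tissue factor protein level read by ELISA.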 The settings on record: primary human coronary artery smooth muscle cells; actives raise or lower the signal.

Read-out in test [10]: Interferon-gamma inducible Protein 10 (IP10), CXCL10 (gene 3627)
Nature of the test: BSK_hDFCGF_IP10: BioMAP Diversity Plus: hDFCGF Assay for Interferon-gamma inducible Protein 10 (IP10) Biomarker Activity (AID 2283053). The settings on record: primary human foreskin fibroblasts; actives raise or lower the signal. Put shortly:
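IP-10 levels, quantified by ELISA, are taken from human foreskin fibroblast cultures 24 h after chemical treatment, with DMSO serving as negative control and baseline for bidirectional analysis.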

Usually AC50 stands for the midpoint of the concentration-response curve, whichever way the signal moves.

The structures appear in SMILES notation. Active and inactive are the calls of the source. The calls were made as follows: active = hit-call score of the fitted dose curve at least 0.9, where 1 is the maximum; inactive = score below 0.9.

Regarding `CC1(C)Cc2cccc(O)c2O1`, the result in test [1], in [2], in test [3], in test [4], in [5] and in [6] was inactive. Further, the outcome in test [7], in test [8], in [9] and in [10] was inactive.
Regarding `COP(=S)(OC)Oc1cc(Cl)c(Cl)cc1Cl`, the AC50 in test [1] was 3.97 µM (active); in test [4], 29.3 µM (active); in [6] it was 20 µM (active). The outcome in test [2], in test [3], in [5], in test [7], in test [8] and in test [9] was inactive. For the same compound, the result in test [10] was inactive.
Take `Oc1cccc2cccnc12`: the outcome in [1], in test [2], in [3], in [5], in test [6] and in test [7] was inactive. For the same compound, in test [9], the outcome was inactive. Moreover, the figures for the half-maximal activity concentration (AC50) in test [4], in test [8] and in test [10] were 5.5 µM (active), 4.74 µM (active) and 0.206 µM (active), respectively.
In the case of `C(=NC1CCCCC1)=NC1CCCCC1`, the concentration at half-maximal activity (AC50) is 26.1 µM (active) in [1]; 34.5 µM (active) in test [2]; 32.8 µM (active) in [3]; 33.5 µM (active) in [5]; 35.7 µM (active) in test [6]; 20 µM (active) in [7]. The AC50 is 34.5 µM (active) in test [8], 25.1 µM (active) in test [9] and 11.7 µM (active) in test [10].
`O=S(=O)(c1ccc(Cl)cc1)c1ccc(Cl)cc1`: the outcome in [1], in test [2], in test [3], in test [4], in test [5] and in test [6] was inactive. The outcome in [7], in test [8], in test [9] and in test [10] was inactive.
As to `O=[N+]([O-])c1ccc(O)c([N+](=O)[O-])c1`, the result in test [1], in test [2], in [3], in test [4], in test [5] and in test [6] was inactive. Also, the outcome in test [7], in [8], in test [9] and in test [10] was inactive.
Consider `O=C(Nc1ccc2[nH]ccc2c1)c1cc2cc(F)ccc2n1Cc1cccc(F)c1`, for which the AC50 in [1] was 33.7 µM (active); in [2], 14.6 µM (active); in test [3], 31.6 µM (active); in [4], 21.1 µM (active); in test [5], 31.2 µM (active); in test [6] it was 36.7 µM (active). The AC50 in [7] was 28.1 µM (active); in [8], 33 µM (active); in test [9], 20 µM (active); in test [10] it was 3.33 µM (active).
With `CC(C)(C)CC(C)(C)c1ccc(O)cc1`, the AC50 in [1] is 11.3 µM (active); in test [2] it was 16 µM (active); in test [3], 11.9 µM (active); in test [4] it was 10.1 µM (active); in test [5], 26.4 µM (active); in [6], 10.7 µM (active). For the same compound, the AC50 is 13.7 µM (active) in [7], 33.8 µM (active) in test [8], 10 µM (active) in test [9] and 9 µM (active) in test [10].
In the case of `O=c1[nH]c(=O)[nH]c(=O)[nH]1`, the outcome in [1], in [2], in test [3], in [4], in test [5] and in test [6] was inactive. Also, the outcome in test [7], in [8], in [9] and in [10] was inactive.
For the compound `CC(C)(OO)c1ccccc1`, the result in test [1], in test [2], in [3], in [5], in test [6] and in [7] was inactive. Further, the outcome in test [8] and in [9] was inactive. For the same compound, the figures for the AC50 in test [4] and in test [10] were 22.5 µM (active) and 32.7 µM (active), respectively.
For `COC(=O)Cc1ccccc1`, the result in test [1], in test [2], in test [3], in test [4], in [5] and in [6] was inactive. For the same compound, the result in test [7], in [8], in [9] and in test [10] was inactive.
On to `C[C@@H]1C[C@@H]([C@H](O)CC2CC(=O)NC(=O)C2)C(=O)[C@@H](C)C1`, for which the AC50 is 4.28 µM (active) in test [1]; 0.791 µM (active) in [2]; 9.46 µM (active) in test [3]; 1.63 µM (active) in [4]; 1.78 µM (active) in test [5]; 8.63 µM (active) in test [7]. The AC50 in [10] is 2.32 µM (active). Further, the outcome in [6], in [8] and in test [9] was inactive.
Take `OCc1ccco1`: the outcome in [1], in test [2], in test [3], in test [4], in test [5] and in test [6] was inactive. Also, the result in [7], in [8], in test [9] and in test [10] was inactive.
For `Nc1ncc([N+](=O)[O-])s1`, the result in test [1], in [2], in [3], in test [4], in [5] and in test [6] was inactive. In addition, the outcome in test [7], in test [8], in test [9] and in [10] was inactive.
On to `O=[N+]([O-])c1ccc2c3c(cccc13)CC2`, for which the outcome in [1], in test [2], in test [3], in test [4], in test [5] and in test [6] was inactive. The result in test [7], in [8], in test [9] and in test [10] was inactive.
With `CC(C)(C)c1cc(O)ccc1O`, the AC50 in test [1] is 20 µM (active); in [4], 29.6 µM (active); in test [8], 14.7 µM (active); in test [9], 11.2 µM (active); in test [10], 4.87 µM (active). The result in [2], in [3], in test [5], in [6] and in test [7] was inactive.
As for `CCOC(=O)/C=C(C)/C=C/C[C@@H](C)CCCC(C)C`, the AC50 was 26.6 µM (active) in [1]; 27.2 µM (active) in test [2]; 31.9 µM (active) in test [3]; 29 µM (active) in test [4]; 30 µM (active) in [5]; 33.1 µM (active) in [6]. Also, the half-maximal activity concentration (AC50) is 31 µM (active) in test [7], 35.8 µM (active) in test [8], 20 µM (active) in test [9] and 31.4 µM (active) in test [10].

The record behind these values is PubChem BioAssay (EPA / NIEHS).
